Holding throughout (assay): DAPPL (digital affinity profiling via proximity ligation, sequencing); 10 mM Tris-HCl pH 7.5, 50 mM NaCl, 1 mM DTT, 4% glycerol, room temperature, 30 min; GST-TFs on glutathione beads, 16-mer random dsDNA library, 0.1% formaldehyde crosslink after washing; high values mean tight binding
What all share (conditions): protein: recombinant; tags: N-terminal GST; dsDNA, one strand shown

One experiment addresses T1, FLI1 (Homo sapiens, UniProt Q01543 1-452).
T1 sequence: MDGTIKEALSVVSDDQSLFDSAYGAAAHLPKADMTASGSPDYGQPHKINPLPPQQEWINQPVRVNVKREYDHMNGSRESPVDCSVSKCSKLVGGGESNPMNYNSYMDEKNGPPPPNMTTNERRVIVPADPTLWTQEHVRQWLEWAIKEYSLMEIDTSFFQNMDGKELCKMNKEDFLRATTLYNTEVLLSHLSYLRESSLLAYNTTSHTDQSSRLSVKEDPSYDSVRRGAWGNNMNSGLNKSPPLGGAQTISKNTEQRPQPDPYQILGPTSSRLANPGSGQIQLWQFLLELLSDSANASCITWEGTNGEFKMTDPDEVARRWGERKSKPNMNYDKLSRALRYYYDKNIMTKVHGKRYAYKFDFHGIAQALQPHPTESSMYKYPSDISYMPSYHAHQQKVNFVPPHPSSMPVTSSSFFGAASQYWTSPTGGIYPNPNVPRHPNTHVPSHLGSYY
A digest of the protocol: (§1)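 Binding signal is defined as a hexamer's read frequency for one factor over its frequency for the tag-only sample. To obtain reads, GST-fused human transcription factors were expressed in yeast, captured on glutathione beads, barcoded with DNA and pooled with that sample. Pools met 200 nmole of a 16-mer random double-stranded DNA library in Tris/NaCl/DTT/glycerol buffer for 30 min at room temperature before washing, 0.1% formaldehyde crosslinking, proximity ligation (BsaI/T4 ligase, 1 h, 37 °C), PCR and Illumina NextSeq500 sequencing.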

For the next experiment, the target named is T2, ELK1 (Homo sapiens, UniProt P19419 1-428).
T2 sequence: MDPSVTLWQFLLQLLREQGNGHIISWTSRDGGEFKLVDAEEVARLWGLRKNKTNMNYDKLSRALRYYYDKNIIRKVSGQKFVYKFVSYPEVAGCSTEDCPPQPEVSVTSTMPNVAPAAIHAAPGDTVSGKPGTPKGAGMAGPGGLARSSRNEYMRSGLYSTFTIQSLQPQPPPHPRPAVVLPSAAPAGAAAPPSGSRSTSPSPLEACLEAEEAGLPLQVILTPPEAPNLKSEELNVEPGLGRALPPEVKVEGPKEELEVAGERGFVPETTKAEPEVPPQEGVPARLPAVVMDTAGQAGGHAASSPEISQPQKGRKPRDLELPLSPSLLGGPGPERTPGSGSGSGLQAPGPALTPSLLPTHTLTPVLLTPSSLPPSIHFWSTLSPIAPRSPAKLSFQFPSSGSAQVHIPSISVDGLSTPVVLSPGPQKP
A digest of the protocol:
as §1

The target of another experiment is T3, GABPA (Homo sapiens, UniProt Q06546 1-454).
T3 sequence: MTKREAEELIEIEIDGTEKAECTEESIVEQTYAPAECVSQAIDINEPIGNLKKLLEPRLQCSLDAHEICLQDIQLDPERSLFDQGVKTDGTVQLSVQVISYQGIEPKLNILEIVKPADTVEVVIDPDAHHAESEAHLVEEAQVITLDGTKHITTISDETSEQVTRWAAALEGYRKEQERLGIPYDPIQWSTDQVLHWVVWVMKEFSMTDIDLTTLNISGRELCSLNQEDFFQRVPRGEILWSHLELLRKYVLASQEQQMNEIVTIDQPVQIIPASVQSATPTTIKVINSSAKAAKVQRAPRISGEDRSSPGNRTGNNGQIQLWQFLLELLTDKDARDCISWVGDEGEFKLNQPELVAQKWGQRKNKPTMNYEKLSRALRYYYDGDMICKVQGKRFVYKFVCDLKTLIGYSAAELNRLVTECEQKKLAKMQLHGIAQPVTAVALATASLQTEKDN
Put shortly:
as §1

The target in the next experiment is T4, ERG (Homo sapiens, UniProt P11308 1-479).
T4 sequence: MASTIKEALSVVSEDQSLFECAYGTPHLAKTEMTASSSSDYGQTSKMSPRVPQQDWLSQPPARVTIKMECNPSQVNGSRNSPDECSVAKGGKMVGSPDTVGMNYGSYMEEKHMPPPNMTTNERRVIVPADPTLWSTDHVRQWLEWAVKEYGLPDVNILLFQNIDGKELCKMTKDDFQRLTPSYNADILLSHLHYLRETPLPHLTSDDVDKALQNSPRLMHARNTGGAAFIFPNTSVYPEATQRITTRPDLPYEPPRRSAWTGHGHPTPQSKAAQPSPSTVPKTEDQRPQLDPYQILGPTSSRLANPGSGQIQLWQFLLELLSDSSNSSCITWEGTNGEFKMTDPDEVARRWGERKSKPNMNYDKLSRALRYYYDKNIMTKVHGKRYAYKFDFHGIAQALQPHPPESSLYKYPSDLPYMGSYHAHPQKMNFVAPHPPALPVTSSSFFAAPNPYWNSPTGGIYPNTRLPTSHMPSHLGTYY
Put shortly:
as §1

The target in a further experiment is ELF1 (Homo sapiens, UniProt P32519 1-619). A digest of the protocol: as §1
Sequence of ELF1 (P32519 whole entry): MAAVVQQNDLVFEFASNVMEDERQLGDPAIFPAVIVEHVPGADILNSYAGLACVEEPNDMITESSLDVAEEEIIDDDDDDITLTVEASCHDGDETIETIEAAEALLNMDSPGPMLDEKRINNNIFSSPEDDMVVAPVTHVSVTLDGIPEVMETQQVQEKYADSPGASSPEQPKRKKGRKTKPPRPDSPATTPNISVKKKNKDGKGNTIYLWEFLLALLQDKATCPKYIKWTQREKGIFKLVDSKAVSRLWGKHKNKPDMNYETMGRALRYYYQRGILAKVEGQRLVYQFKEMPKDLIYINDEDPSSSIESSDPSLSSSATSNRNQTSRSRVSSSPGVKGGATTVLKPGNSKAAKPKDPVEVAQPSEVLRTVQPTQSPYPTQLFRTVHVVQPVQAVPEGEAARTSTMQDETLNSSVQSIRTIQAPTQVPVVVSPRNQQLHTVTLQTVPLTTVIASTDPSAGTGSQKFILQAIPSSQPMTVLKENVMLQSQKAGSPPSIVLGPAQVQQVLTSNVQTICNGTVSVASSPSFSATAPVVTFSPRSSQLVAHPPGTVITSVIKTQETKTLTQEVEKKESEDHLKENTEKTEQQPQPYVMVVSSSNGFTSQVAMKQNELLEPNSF
For the next experiment, the target named is T5, EHF (Homo sapiens, UniProt Q9NZC4 1-300).
T5 sequence: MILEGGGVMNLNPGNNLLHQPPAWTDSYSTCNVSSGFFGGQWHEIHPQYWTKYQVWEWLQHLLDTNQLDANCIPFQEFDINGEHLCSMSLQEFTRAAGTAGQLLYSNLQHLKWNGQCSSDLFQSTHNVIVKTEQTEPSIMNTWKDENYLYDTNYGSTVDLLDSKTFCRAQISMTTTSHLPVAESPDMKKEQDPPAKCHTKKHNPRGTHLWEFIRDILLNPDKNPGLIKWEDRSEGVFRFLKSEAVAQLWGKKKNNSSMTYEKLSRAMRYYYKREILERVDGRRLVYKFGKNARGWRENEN
A digest of the protocol: as §1

The next experiment has as its target SPI1 (Homo sapiens, UniProt P17947 1-270). Put shortly:
as §1

In the next experiment the target is SPIB (Homo sapiens, UniProt Q01892 1-262). A digest of the protocol: as §1
Sequence of SPIB (Q01892 whole entry): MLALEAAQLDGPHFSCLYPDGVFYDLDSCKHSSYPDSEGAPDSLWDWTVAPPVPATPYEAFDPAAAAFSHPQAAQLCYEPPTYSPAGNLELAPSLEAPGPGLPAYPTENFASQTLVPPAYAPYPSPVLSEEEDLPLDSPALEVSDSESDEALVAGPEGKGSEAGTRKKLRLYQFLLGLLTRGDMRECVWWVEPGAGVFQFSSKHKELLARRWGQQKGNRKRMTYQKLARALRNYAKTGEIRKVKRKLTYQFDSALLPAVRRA
The next experiment addresses T6, ELK3 (Homo sapiens, UniProt P41970 1-407).
T6 sequence: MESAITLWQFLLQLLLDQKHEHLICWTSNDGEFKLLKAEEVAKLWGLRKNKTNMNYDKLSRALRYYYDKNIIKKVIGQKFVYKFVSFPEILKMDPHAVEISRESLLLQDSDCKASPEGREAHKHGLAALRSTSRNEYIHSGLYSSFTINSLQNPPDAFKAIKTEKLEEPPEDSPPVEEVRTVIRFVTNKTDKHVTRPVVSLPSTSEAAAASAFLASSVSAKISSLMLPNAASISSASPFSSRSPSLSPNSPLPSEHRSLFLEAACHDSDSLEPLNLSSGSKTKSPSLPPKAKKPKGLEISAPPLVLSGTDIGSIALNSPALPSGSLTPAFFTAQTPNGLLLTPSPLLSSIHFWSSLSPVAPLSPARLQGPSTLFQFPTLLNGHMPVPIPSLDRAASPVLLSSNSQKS
Put shortly:
as §1

The target in another experiment is T7, FEV (Homo sapiens, UniProt Q99581 1-238).
T7 sequence: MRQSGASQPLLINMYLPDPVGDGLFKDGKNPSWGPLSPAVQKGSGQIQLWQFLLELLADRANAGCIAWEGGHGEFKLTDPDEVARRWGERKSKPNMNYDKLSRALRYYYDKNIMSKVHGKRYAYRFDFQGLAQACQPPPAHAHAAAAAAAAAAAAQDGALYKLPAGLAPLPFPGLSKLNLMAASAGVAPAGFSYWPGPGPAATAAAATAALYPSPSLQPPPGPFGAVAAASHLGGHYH
Put shortly:
as §1

In the next experiment the target is ETV5 (Homo sapiens, UniProt P41161 1-510). A digest of the protocol:
as §1

The target in another experiment is T8, SPIC (Homo sapiens, UniProt Q8N5J4 1-248).
T8 sequence: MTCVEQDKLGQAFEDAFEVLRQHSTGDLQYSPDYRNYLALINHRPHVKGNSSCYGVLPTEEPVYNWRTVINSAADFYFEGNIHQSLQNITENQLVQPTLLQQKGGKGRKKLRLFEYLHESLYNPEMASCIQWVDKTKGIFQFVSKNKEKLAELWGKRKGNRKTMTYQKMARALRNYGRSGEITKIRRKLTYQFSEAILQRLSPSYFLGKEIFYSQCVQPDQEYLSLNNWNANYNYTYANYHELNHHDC
A digest of the protocol:
as §1

The target of the next experiment is ELF4 (Homo sapiens, UniProt Q99607 1-663). A digest of the protocol:
as §1

A further experiment has as its target T9, ELK4 (Homo sapiens, UniProt P28324-2 1-405).
T9 sequence: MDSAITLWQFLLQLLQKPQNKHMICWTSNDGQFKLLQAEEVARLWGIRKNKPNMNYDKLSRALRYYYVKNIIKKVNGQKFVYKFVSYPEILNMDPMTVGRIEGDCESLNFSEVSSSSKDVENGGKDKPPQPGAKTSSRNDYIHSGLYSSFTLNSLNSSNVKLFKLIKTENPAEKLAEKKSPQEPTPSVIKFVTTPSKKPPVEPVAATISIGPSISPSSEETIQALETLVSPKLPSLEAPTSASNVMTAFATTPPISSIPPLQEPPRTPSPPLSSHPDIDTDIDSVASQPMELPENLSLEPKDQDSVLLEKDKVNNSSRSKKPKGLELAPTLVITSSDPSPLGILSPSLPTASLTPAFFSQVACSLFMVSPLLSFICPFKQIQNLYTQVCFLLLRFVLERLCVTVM
A digest of the protocol:
as §1

For the next experiment, the target named is T10, ETV2 (Homo sapiens, UniProt O00321 1-342).
T10 sequence: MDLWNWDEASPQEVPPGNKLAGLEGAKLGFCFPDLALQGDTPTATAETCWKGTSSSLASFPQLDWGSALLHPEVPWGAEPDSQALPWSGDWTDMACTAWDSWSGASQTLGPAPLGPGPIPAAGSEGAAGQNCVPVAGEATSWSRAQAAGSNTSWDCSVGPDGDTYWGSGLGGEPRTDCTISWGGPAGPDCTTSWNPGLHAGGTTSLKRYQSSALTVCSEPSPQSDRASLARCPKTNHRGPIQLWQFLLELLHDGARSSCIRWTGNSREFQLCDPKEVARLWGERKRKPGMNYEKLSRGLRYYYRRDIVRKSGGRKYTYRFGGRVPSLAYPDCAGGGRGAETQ
A digest of the protocol: as §1

The next experiment addresses T11, ELF3 (Homo sapiens, UniProt P78545 1-371).
T11 sequence: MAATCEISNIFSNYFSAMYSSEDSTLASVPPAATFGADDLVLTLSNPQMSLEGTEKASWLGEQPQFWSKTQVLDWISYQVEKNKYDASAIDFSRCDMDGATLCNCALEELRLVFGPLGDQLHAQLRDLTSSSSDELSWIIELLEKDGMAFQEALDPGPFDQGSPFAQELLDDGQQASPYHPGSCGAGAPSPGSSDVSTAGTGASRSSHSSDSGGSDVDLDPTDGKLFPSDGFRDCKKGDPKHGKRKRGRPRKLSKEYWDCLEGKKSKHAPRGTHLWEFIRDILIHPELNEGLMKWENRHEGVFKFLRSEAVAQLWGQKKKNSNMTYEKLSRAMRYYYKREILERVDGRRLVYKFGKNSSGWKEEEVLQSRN
Put shortly:
as §1

The next experiment addresses ETV1 (Homo sapiens, UniProt P50549 1-477). Put shortly:
as §1

Sequence of ELF4 (Q99607 whole entry): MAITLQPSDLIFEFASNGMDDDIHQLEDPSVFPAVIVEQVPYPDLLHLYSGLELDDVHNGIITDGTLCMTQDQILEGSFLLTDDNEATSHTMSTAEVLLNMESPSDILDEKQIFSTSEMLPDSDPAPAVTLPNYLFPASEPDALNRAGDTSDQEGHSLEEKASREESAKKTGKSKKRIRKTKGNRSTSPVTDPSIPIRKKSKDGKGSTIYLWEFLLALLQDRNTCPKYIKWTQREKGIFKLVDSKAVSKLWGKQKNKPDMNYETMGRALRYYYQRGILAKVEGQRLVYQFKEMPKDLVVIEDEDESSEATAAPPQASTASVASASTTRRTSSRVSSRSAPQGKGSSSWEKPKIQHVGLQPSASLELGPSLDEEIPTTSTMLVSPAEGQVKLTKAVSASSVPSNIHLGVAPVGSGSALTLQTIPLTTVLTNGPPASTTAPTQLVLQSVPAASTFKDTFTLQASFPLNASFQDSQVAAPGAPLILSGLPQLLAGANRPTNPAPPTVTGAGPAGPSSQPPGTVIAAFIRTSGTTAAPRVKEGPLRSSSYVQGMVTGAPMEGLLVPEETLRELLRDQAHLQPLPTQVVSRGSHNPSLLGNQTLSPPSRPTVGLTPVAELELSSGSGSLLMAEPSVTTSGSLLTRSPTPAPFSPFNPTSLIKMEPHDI
Sequence of ETV5 (P41161 whole entry): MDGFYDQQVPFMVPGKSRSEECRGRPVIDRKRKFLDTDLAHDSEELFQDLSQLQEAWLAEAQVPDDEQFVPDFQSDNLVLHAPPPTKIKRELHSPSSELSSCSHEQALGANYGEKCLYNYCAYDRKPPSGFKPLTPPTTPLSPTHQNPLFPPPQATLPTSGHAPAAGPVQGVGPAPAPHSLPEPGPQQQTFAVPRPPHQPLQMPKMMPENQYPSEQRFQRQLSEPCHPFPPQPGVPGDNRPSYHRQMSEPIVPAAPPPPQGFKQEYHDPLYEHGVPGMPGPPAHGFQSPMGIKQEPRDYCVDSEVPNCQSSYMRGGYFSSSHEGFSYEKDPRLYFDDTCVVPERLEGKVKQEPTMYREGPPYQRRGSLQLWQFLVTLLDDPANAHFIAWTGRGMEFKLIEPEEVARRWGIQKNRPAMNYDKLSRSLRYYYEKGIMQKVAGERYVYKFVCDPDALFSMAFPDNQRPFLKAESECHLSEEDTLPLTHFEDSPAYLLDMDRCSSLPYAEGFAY
Sequence of ETV1 (P50549 whole entry): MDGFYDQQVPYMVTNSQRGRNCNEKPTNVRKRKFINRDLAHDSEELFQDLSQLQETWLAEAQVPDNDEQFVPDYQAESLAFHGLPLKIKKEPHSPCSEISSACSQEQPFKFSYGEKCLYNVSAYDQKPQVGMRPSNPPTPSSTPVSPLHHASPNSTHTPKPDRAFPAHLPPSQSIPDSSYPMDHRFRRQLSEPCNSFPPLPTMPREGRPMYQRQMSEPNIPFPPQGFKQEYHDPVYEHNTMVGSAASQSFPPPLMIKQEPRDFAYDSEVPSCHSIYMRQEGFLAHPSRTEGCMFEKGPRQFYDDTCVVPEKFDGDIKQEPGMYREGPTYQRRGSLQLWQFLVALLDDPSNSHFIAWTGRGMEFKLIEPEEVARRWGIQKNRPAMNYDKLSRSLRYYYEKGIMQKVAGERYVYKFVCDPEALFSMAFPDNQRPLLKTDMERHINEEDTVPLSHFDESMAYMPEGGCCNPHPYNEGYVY

Take GAAACG: the binding signal was 1.17 fold enrichment (6-mer frequency, TF over GST control) with FLI1; 1.26 fold enrichment (6-mer frequency, TF over GST control) with ELK1; 1.2 fold enrichment (6-mer frequency, TF over GST control) with GABPA; 1.38 fold enrichment (6-mer frequency, TF over GST control) with ERG; 1.18 fold enrichment (6-mer frequency, TF over GST control) with ELF1; 1.19 fold enrichment (6-mer frequency, TF over GST control) with EHF. Besides, the binding signal with SPI1 was 1.17 fold enrichment (6-mer frequency, TF over GST control); with SPIB it was 1.25 fold enrichment (6-mer frequency, TF over GST control); with ELK3 it was 1.27 fold enrichment (6-mer frequency, TF over GST control); with FEV, 1.36 fold enrichment (6-mer frequency, TF over GST control); in the experiment with ETV5, 1.21 fold enrichment (6-mer frequency, TF over GST control); with SPIC, 1.19 fold enrichment (6-mer frequency, TF over GST control). The binding signal in the experiment with ELF4 is 1.14 fold enrichment (6-mer frequency, TF over GST control); with ELK4 it was 1.05 fold enrichment (6-mer frequency, TF over GST control); with ETV2, 1.28 fold enrichment (6-mer frequency, TF over GST control); in the experiment with ELF3 it was 1.27 fold enrichment (6-mer frequency, TF over GST control); in the experiment with ETV1, 1.29 fold enrichment (6-mer frequency, TF over GST control).
As to CAAATG, the binding signal with FLI1 is 1.11 fold enrichment (6-mer frequency, TF over GST control); with ELK1, 1.16 fold enrichment (6-mer frequency, TF over GST control); with GABPA it was 1.08 fold enrichment (6-mer frequency, TF over GST control); with ERG, 1.16 fold enrichment (6-mer frequency, TF over GST control); with ELF1, 1.22 fold enrichment (6-mer frequency, TF over GST control); in the experiment with EHF it was 1.1 fold enrichment (6-mer frequency, TF over GST control). Also, the binding signal with SPI1 was 1.25 fold enrichment (6-mer frequency, TF over GST control); with SPIB, 1.13 fold enrichment (6-mer frequency, TF over GST control); in the experiment with ELK3, 1.09 fold enrichment (6-mer frequency, TF over GST control); with FEV, 1.11 fold enrichment (6-mer frequency, TF over GST control); with ETV5 it was 1.09 fold enrichment (6-mer frequency, TF over GST control); with SPIC, 1.01 fold enrichment (6-mer frequency, TF over GST control). Further, the binding signal is 1.15 fold enrichment (6-mer frequency, TF over GST control) with ELF4; 1.11 fold enrichment (6-mer frequency, TF over GST control) in the experiment with ELK4; 1.19 fold enrichment (6-mer frequency, TF over GST control) in the experiment with ETV2; 1.15 fold enrichment (6-mer frequency, TF over GST control) with ELF3; 1.19 fold enrichment (6-mer frequency, TF over GST control) with ETV1.

Values taken from publication PMC7862700, “An all-to-all approach to the identification of sequence-specific readers for epigenetic DNA modifications on cytosine”.
